MsrA inhibitor – bovine MsrA enzyme inhibitors, primary screen, biochemical, absorbance, HTS; purified bovine MsrA, absorbance read-out; inhibition, % at 15.5 µM; hit rate 0.75% among 360,000; in the data active = inhibition above about 4.5%;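 also: 0% = vehicle wells with enzyme and 100% = reference inhibitor wells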
MsrA act – bovine MsrA enzyme activators, primary screen, biochemical, absorbance, HTS; purified bovine MsrA, absorbance read-out; hit rate 0.3% among 360,000; Methionine sulfoxide reductase A (Bos taurus); activation, % at 10.6 µM; in the data active = activation above about 7.5%;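 also: 0% = vehicle and 100% = reference activator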
PG9 binder – binders of HIV-1 gp120 antibody PG9, primary screen, biochemical, TR-FRET; HIV-1 gp120 / PG9 antibody interaction; TR-FRET gp120-PG9 antibody binding; inhibition, % at 6.7 µM; hit rate 0.43% among 360,000; AID 624416, 2012; in the data active = inhibition above about 8.5%
rCAG binder – binders of r(CAG) RNA repeats, primary screen, biochemical, fluorescence; hit rate 1.3% among 370,000; AID 651821, 2012; r(CAG) RNA repeat, TO-PRO-1 dye displacement fluorescence; inhibition, % at 3 µM;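 active = inhibition above the plate cutoff, the mean of all test compounds on that plate plus 3 SD, cut at about 35% in these data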;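 also: 0% = DMSO alone and 100% = 100 µM mitoxantrone as full dye displacement; higher means more dye released from RNA so lower well fluorescence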
HGIII-sPLA2 inh – human group III sPLA2 inhibitors, primary screen, biochemical, QFRET, BODIPY PC-A2 liposome substrate; Group 3 secretory phospholipase A2 (Homo sapiens), Q9NZ20; QFRET BODIPY PC-A2 liposome hydrolysis, fluorescence; inhibition, % at 12.2 µM; hit rate 0.56% among 370,000;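 active = inhibition above mean plus 3 SD of compounds lying within the high and low control bounds, cut at about 19% in these data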;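 also: 0% = median of test compound wells and 100% = no enzyme DMSO wells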
Target sequence (Q9NZ20 whole entry, looked up): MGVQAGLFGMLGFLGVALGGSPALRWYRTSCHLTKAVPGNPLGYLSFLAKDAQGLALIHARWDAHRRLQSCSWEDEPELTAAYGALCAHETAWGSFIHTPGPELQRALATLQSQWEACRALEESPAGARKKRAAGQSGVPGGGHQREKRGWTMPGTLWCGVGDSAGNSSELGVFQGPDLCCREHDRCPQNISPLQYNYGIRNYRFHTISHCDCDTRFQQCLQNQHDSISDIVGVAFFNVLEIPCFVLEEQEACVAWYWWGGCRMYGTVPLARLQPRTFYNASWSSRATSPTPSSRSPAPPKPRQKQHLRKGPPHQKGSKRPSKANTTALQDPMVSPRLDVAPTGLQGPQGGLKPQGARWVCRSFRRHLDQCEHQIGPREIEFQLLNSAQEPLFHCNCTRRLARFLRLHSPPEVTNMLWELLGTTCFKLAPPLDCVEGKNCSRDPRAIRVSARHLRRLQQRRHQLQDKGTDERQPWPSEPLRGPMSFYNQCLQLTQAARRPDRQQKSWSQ
rCAG binder conf – small molecules binding CAG repeat RNA – biochemical, fluorescence, confirmation | shares compounds with rCAG binder | r(CAG) RNA repeat, TO-PRO-1 dye displacement fluorescence | inhibition, % at 3 µM | hit rate 70% among 4,300;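 active = inhibition above a per-plate cutoff, the mean inhibition of sample wells plus 3 SD, cut at about 35% in these data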;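 also: loss of TO-PRO-1 fluorescence as compound displaces dye from 1x1 AA loop RNA; 0% = DMSO only wells and 100% = 100 µM mitoxantrone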
DNA CAG counter – displacement of TO-PRO-1 from CAG DNA duplex, counter-screen for rCAG RNA repeat binder project, biochemical, fluorescence, TO-PRO-1 dye, d(CAG) DNA oligo | shares compounds with rCAG binder | d(CAG) DNA oligo TO-PRO-1 dye displacement | inhibition, % at 3 µM | hit rate 94% among 4,300 | AID 652068, 2013;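 active = inhibition above its plate's cutoff, the mean test-well inhibition plus 3 SD, cut at about 4.8% in these data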;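 also: 0% = DNA dye mix with DMSO and 100% = 100 µM mitoxantrone; hits displace the dye from DNA and so lower well fluorescence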
DNA CAG DR – inhibitors of DNA CAG/GTC TO-PRO-1 complex, dose response, counter-screen for rCAG RNA repeat binder project, biochemical, fluorescence, TO-PRO-1 dye; shares compounds with rCAG binder; DNA CAG/GTC duplex TO-PRO-1 dye displacement fluorescence; IC50, µM; hit rate 20% among 250; in the data active = IC50 below about 10 µM
The depositor's hits bear a star; i = inactive; / = no result given. Rows were chosen to be rich in hits. Some 3.2% of all compounds tested hit in one or more screens of this group.

SMILES | MsrA inhibitor | MsrA act | PG9 binder | rCAG binder | HGIII-sPLA2 inh | rCAG binder conf | DNA CAG counter | others
Cc1ccc(CN2CCCCC(NC(=O)c3ccc(F)cc3)C2=O)cc1 (stereo not given) | / | / | / | 0 | 1 | / | /
COC(=O)C1=CN(c2ccc(F)cc2)C(N)=C(C#N)C1c1cccc(F)c1 (stereo not given) | 0 | / | -1 | 2 | 7 | / | /
Cc1c(C(=O)Nc2ccccc2)cn2c(nc3ccccc32)c1C#N | 0 | -8 | 1 | 4 | 10 | / | /
C/C(=N\NC(=O)c1cc(O)ccc1O)c1cccc(NC(=O)c2ccc(Cl)cc2)c1 | 0 | -3 | -5 | 37* | 7 | 25 | 8.3*
CC[C@@H](CCC1CCCCC1)CN(c1ccccc1)S(C)(=O)=O | / | / | / | 1 | -2 | / | /
CSc1ccc(CN2CCC2(C)C(=O)NCc2ccc3c(c2)OCO3)cc1 (stereo not given) | 2 | -2 | -2 | -1 | 5 | / | /
O=C(Nc1ccc(F)cc1)OC1CC2CC1[C@H]1CCCCN1[C@H]2Cc1ccccc1 (stereo not given in full) | / | / | / | 9 | -6 | / | /
CCOC(=O)c1c(NC(=O)/C=C/C(=O)O)sc(C)c1-c1ccc(Cl)cc1 | 1 | -4 | -1 | 46* | -16 | 46* | 11*
Cc1ccc(C)c(Cn2c(C)nc3c(sc(=S)n3-c3ccccc3)c2=O)c1 | 0 | -3 | 2 | 2 | 4 | / | /
COc1ccc(C(C)NC(=O)c2ccccc2)cc1 (stereo not given) | / | 0 | / | / | / | / | /
CCOC(=O)NN1C(=O)c2ccccc2NC1C (stereo not given) | 0 | -6 | 1 | 0 | -2 | / | /
O=C(Nc1nnc(SCc2ccccc2)s1)c1cccc([N+](=O)[O-])c1 | 1 | -10 | 0 | 36* | -6 | 23 | 6.0*
CCOC(=O)c1cc(C#N)c(SCC(N)=O)[nH]c1=O | 4 | -4 | -2 | -6 | -1 | / | /
COC(=O)[C@H](CC(C)C)N(CCc1cn(Cc2ccccc2)nn1)S(=O)(=O)c1ccc(F)cc1Br | / | / | / | 1 | -11 | / | /
CC(C)(C)c1nc(NC(=O)Nc2ccccc2)sc1Br | 0 | -4 | -1 | 36* | -16 | 16 | 16*
COc1ccc(S(=O)(=O)/N=C2/NC(=O)/C(=C\c3cc(OC)c(OC)cc3[N+](=O)[O-])S2)cc1 | 1 | -3 | 1 | 75* | -31 | 63* | 23*
COc1ccc(CCC[C@H](CCC(=O)N(c2ccccc2)c2ccccc2)CCc2ccccc2)cc1 | / | / | / | 3 | -7 | / | /
CCOC(=O)c1c(NC(=O)C2C3C=CC(C3)C2C(=O)O)sc2c1CCC(CC)C2 (stereo not given) | 1 | -8 | 2 | 38* | -33 | 64* | 24*
O=S(=O)(Nc1ncnc2sc3c(c12)CCC3)c1ccc2ccccc2c1 | 0 | -3 | 2 | 69* | -53 | 56* | 21*
Cc1ccc(-c2csc(NC(=O)c3ccc(F)cc3)c2C(=O)O)cc1 | 1 | -3 | 1 | 63* | -9 | 39* | 8.8*
Nc1ccc(S(=O)(=O)Nc2cnc3ccccc3n2)cc1 | 0 | -1 | -1 | 4 | -1 | / | /
CC(C)(C)c1ccc(-c2nnc(SCC3CCCCO3)n2-c2ccc(Cl)cc2)cc1 (stereo not given) | / | / | / | 6 | -12 | / | /
COc1ccc(C(=O)/C=C/Nc2ccc(S(=O)(=O)Nc3onc(C)c3C)cc2)cc1 | 2 | 0 | 0 | 47* | -13 | 49* | 18*
COC(=O)c1sc(SC)c(S(=O)(=O)C(C)C)c1N/N=C(\C#N)C(=O)c1ccccc1 | 1 | -4 | 1 | 52* | -28 | 71* | 22* | DNA CAG DR=4.3*
O=C(CSc1ccccc1)Nc1ccc(S(=O)(=O)Nc2ncccn2)cc1 | 0 | -2 | 2 | 2 | 2 | / | /
SMILES | MsrA inhibitor | MsrA act | PG9 binder | rCAG binder | HGIII-sPLA2 inh | rCAG binder conf | DNA CAG counter | others
O=S1(=O)c2ccc(Br)cc2OC[C@H](Cc2ccccc2)N1Cc1cn(Cc2ccc(Cl)cc2)nn1 | / | / | / | 5 | 2 | / | /
COC(=O)[C@@]1(OC(C)=O)CC(OC(C)=O)[C@H](OC(C)=O)[C@H](OC(C)=O)C1Br (stereo not given in full) | / | / | / | / | 7 | / | /
COC(=O)[C@]12C[C@H](CC(=O)N3CCCCC3)C(=O)N(CCC3=CCCCC3)C1=C[C@H](C1CCCC1)O[C@@H]2C | / | / | / | 7 | 7 | / | /
COc1ccc(Cl)cc1NC(=O)CSc1sc2c(O)cc(=O)[nH]c2c1C#N | 1 | -4 | -3 | 55* | 1 | 31 | 16*
C[C@@H]1C[C@H](O)CCCCCC(=O)Cc2cc(O)cc(O)c2C(=O)O1 | / | / | / | 3 | 8 | / | /
CCCCCCCCN1C(=O)[C@@H](CC(=O)N2CCN(C(=O)c3ccco3)CC2)C[C@@]2(C(=O)OC)C1=C[C@H](C(C)C)O[C@@H]2C1CC1 | / | / | / | 7 | -10 | / | /
CCCCC[C@@H]1C=C(C(=O)O)[C@H](c2ccc(F)cc2)N1S(=O)(=O)c1ccc(C)cc1 | -1 | -3 | -1 | 59* | -30 | 45* | 14*
C/C(=N\Nc1ccc(Cl)c(C(=O)O)c1)c1ccc(Br)s1 | 2 | -4 | 0 | 43* | -17 | 48* | 13*
O=C(CN1CCN(Cc2ccccc2)CC1)N/N=C\c1ccccc1[N+](=O)[O-] | / | / | / | 2 | 4 | / | /
Cc1ccc(S(=O)(=O)/N=C2/NC(=O)/C(=C/c3ccccn3)S2)cc1 | 3 | -8 | 1 | 45* | -34 | 37* | 10*
COc1ccc(C2CC(=O)N3CN(c4ccc(C)c(Cl)c4)CSC3=C2C#N)cc1 (stereo not given) | 3 | -1 | 3 | 38* | 5 | 14 | 8.3*
Cc1cc(-c2ccc(Cl)cc2Cl)c(C#N)c(=O)[nH]1 | 2 | -4 | 0 | 3 | -5 | / | /
Cc1ccccc1C(=O)Nc1cccc(C(=O)Nc2ccccc2C(=O)O)c1 | -1 | -1 | -1 | 36* | -12 | 23 | 3
COc1cc(C(=O)NCC(=O)N/N=C/c2ccc(-c3ccc([N+](=O)[O-])cc3)o2)cc(OC)c1OC | 2 | -2 | -2 | 11 | 5 | / | /

Compound activity from PubChem.
